# DAX1 inh-1: DAX1 (NR0B1) inhibitors on StAR promoter, primary screen, cell-based, luminescence, SF-1 (NR5A1), full-length DAX-1. HEK293T StAR-luciferase reporter, SF-1/DAX-1 repression relief. inhibition, % at 6.8 µM. actives 1.1% (n = 370,000);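 active = inhibition above the mean over all tested compounds plus 3 SD, cut at about 3.6% in these data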;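 note: 0% = DAX-1 cells with DMSO and 100% = cells lacking DAX-1 with DMSO; higher inhibition means more luminescence from relief of DAX-1 repression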
# hgDAF-12 ag: H. glycines DAF-12 receptor agonists, primary screen, cell-based, luminescence, HEK293, GAL4 fusion, UAS-luciferase; activation, % at 6.8 µM; HEK293 GAL4-hgDAF12 UAS-luciferase reporter, agonist luminescence; normalized to butyrate control; actives 1.8% (n = 370,000); AID 687014, 2013; Nuclear hormone receptor DAF-12 (Heterodera glycines), GAL4 fusion;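 active = activation above a cutoff set at the mean of all screened compounds plus 3 SD, cut at about 10% in these data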;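 note: 0% = DMSO wells and 100% = sodium butyrate wells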
# DAX1 inh-2: DAX1 (NR0B1) inhibitors, primary screen, cell-based, HEK293, Gal4-DAX1, luciferase luminescence; HEK293 Gal4-DAX1 luciferase reporter; inhibition, % at 6.75 µM; actives 0.99% (n = 340,000); AID 504766, 2011;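 active = inhibition above the mean over all tested compounds plus 3 SD, cut at about 4.2% in these data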;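 note: 0% = DAX1-transfected cells with DMSO and 100% = empty-vector control cells with DMSO; inhibition shows as a rise in luminescence from relieved DAX1 repression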
# Target sequence (P51843 207-470 limits assumed): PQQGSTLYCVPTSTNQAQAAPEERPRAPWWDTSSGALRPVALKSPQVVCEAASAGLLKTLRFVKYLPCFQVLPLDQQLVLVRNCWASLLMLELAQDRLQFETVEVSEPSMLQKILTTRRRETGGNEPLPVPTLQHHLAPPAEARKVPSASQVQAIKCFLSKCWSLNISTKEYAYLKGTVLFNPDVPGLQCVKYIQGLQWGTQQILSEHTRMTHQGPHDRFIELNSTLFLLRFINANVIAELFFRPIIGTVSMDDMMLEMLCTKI
# hcDAF-12 act: H. contortus DAF-12 nuclear receptor activators, primary screen, cell-based, luminescence, HEK293, lit1-tk-luc reporter. HEK293 hcDAF-12 lit1-tk-luc reporter; 0% DMSO, 100% Δ7-dafachronic acid. activation, % at 6.8 µM. actives 1.4% (n = 370,000);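 active = activation above the mean of all tested compounds plus 3 SD, cut at about 5.5% in these data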;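 note: 100% = response to 3 µM Δ7-dafachronic acid high control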
# ssDAF12 agonist: S. stercoralis DAF-12 nuclear receptor activators, primary screen, cell-based, luminescence, HEK293, GRIP1 co-expression, lit1-tk-luc. Nuclear hormone receptor DAF-12 (Strongyloides stercoralis). HEK293 ssDAF-12/GRIP1 lit1-tk-luc reporter; % of 3 µM dafachronic acid response. activation, % at 6.8 µM. actives 1% (n = 370,000). AID 652126, 2013;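 active = activation above the mean over all tested compounds plus 3 SD, cut at about 0.9% in these data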;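 note: 0% = DMSO-only wells and 100% = 3 µM delta7-dafachronic acid wells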
# FXN GAA850 act: FXN promoter activators, primary screen, cell-based, luciferase luminescence, HEK293 lucGAA850 | actives 0.56% (n = 360,000) | AID 540364, 2011 | activation, % at 6 µM | HEK293 lucGAA850 FXN promoter luciferase reporter, 24 h; percent of 10 µM SAHA response;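 active = activation above the average of all compounds screened plus 3 SD, cutoff fixed separately per campaign, cut at about 7.5% in these data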;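 note: 0% = DMSO wells and 100% = 10 µM SAHA wells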
# DAX1 inh confirm: DAX1 (NR0B1) inhibitors relieving SF-1 repression, confirmation, cell-based, luminescence, HEK293T, full-length DAX-1, SF-1 activated StAR promoter | shares compounds with DAX1 inh-1 | HEK293T StAR-promoter luciferase reporter, SF-1/DAX-1 repression | inhibition, % at 6.8 µM | actives 87% (n = 2,400) | AID 652134, 2013;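 active = inhibition above the average of every tested compound plus 3 SD, cut at about 3.8% in these data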;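 note: 0% = DAX-1 cells with DMSO and 100% = no DAX-1 control cells with DMSO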
# SF1 AF2mut Luc: StAR reporter signal changes without DAX1, counter-screen for DAX1 inhibitor project, cell-based, luminescence, AF-2 mutant SF-1, transactivation | shares compounds with DAX1 inh-1 | HEK293 StAR-luciferase, SF-1 AF2 mutant | inhibition, % at 6.8 µM | actives 78% (n = 2,400) | AID 652136, 2013;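 active = inhibition above the mean of all tested compounds plus 3 SD, cut at about 3% in these data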;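 note: 0% = DAX-1 transfected cells with DMSO and 100% = cells without DAX-1 with DMSO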
# * marks the source's active call; other numbers are inactive results; x = no result given. Only some compounds are listed: those with a hit (about 4.5% of all), similar ones and a draw of the others.
SMILES,DAX1 inh-1,hgDAF-12 ag,DAX1 inh-2,hcDAF-12 act,ssDAF12 agonist,FXN GAA850 act,DAX1 inh confirm,SF1 AF2mut Luc
Cc1n[nH]c(C)c1NC(=O)CN1CCN(S(=O)(=O)c2ccc(C(F)(F)F)cc2)CC1,4.6*,-1,-1,0,-1,1,1,5.2*
CCc1c(C)nc(SCC(=O)Nc2ccc(Br)cc2)[nH]c1=O,0,0,0,0,-2,2,x,x
COc1ccccc1Cn1c(/C=C/c2ccccc2)nc2ccccc21,1,8,0,2,-1,4,x,x
O=C(Nc1ccc(Cl)cc1)OC[C@@H]1CSCCS(=O)(=O)N1,5.0*,1,x,0,0,x,2,0
COC(=O)[C@@]12C[C@@H](CC(=O)NCc3ccc(C)o3)C(=O)N(CCc3ccc(OC)c(OC)c3)C1=CCC(C)(C)C2,5.8*,0,x,0,-1,x,2,1
CC(C)c1nc(SCC(=O)N2CCCCC2)c2c(=O)n(C)c(=O)n(C)c2n1,-1,-4,2,0,-1,-1,x,x
CC12CCC(=O)N1C(C(=O)NNC(=O)c1ccc(Br)cc1)CS2 (stereo unspecified),5.5*,3,2,-1,-1,1,1,-1
O=[N+]([O-])c1ccc(Cl)c(S(=O)(=O)Nc2cccc(-c3ccc(N4CCOCC4)nn3)c2)c1,5.5*,6,-1,2,-1,0,9.5*,4.5*
C=CCSc1nnc2c(n1)[nH]c1c(C)cccc12,1,5,-1,1,-1,1,x,x
Cc1cccc(CN(C(=S)Nc2c(C)cccc2C)c2cccnc2)c1,-1,0,0,1,-1,0,x,x
CCCC(=O)N1CCC[C@]2(CC[C@H](CCC(C)=O)O2)C1,1,-2,x,4,-1,x,x,x
Cc1ccccc1CC(=O)N1CCC(n2nnc3ncccc32)CC1,1,-2,x,-2,-1,x,x,x
O=C1NCCN1c1ccccc1,-1,2,4,0,-1,3,x,x
C/C=C/c1ccc2c(c1)O[C@@H](CN(C)C(=O)c1ccc(F)cc1)[C@@H](C)CN([C@H](C)CO)S2(=O)=O,4.8*,-2,1,-2,-1,2,-1,4.4*
CCCN1CCCCC(NC(=O)c2ccc3ccccc3c2)C1=O (stereo unspecified),1,2,x,-1,-1,x,x,x
Cc1ccc(C(=O)Nc2ncccc2O)o1,6.0*,9,3,1,0,4,5.4*,1
CC(C)(C)c1ccc(C(=O)NC(=S)NNC(=O)COc2ccccc2)cc1,12*,11*,1,2,0,4,2,2
C/C(=N\Nc1ccc(C(=O)O)cc1)c1ccc(-n2ccnc2)cc1,6.8*,12*,-1,3,-1,4,8.3*,5.3*
CN(CCO)c1ccc2c(c1)Oc1ccccc1CN(Cc1cn(Cc3ccc(C(F)(F)F)cc3)nn1)S2(=O)=O,0,4,x,-1,0,x,x,x
COC(=O)C1=CC[C@@H](NC(=O)OC(C)(C)C)[C@H](O)[C@H]1O[Si](C)(C)C(C)(C)C,x,-3,x,2,-2,x,x,x
CCOC(=O)[C@]12CCCC=C1N(Cc1ccco1)C(=O)[C@H](CC(=O)NCc1ccccc1)C2,4.7*,3,x,1,-1,x,1,3
COc1ccc(-c2noc(-c3ccc(Br)o3)n2)cc1,1,9,2,1,-1,5,x,x
CC(C)c1ccc2nc(N)sc2c1,5.9*,11*,3,5.8*,-1,7,11*,6.6*
CCOC(=O)c1csc(NC(=O)C2=COCCO2)n1,7.0*,7,3,2,0,1,9.0*,7.1*
O=C(NCc1ccc(Cl)cc1)c1ccncc1,0,1,-1,-1,0,1,x,x
SMILES,DAX1 inh-1,hgDAF-12 ag,DAX1 inh-2,hcDAF-12 act,ssDAF12 agonist,FXN GAA850 act,DAX1 inh confirm,SF1 AF2mut Luc
CCN1CCCCC(NC(=O)c2ccc(F)c(F)c2)C1=O (stereo unspecified),0,2,x,1,-1,x,x,x
CCN(N=O)c1ccc(C=C2C=Cc3ccccc32)cc1,6.6*,19*,3,5.8*,0,3,9.3*,5.7*
Cc1ccccc1OCC(=O)Nc1cccc(C(=O)O)c1,5.0*,11*,-9,3,-1,-3,7.9*,4.3*
NC(=O)c1cc2c(s1)-c1cc(Cl)ccc1SC2,2,3,1,4,0,0,x,x
COc1ccc(C2CC(c3cccs3)=NN2C(=O)CCC(=O)O)cc1 (stereo unspecified),0,-1,1,0,-1,1,x,x
NC(=O)C1CCN(C(=O)c2cc3c(s2)CCCC3)CC1,5.7*,6,2,1,-1,5,4.9*,2
COc1ccccc1NC(=O)NNC(=O)c1ccc2ccccc2c1,-1,-2,0,-1,-1,3,x,x
O=C(NC(=S)Nc1ccc2ncccc2c1)c1ccccc1,4.8*,12*,1,3,-1,7,7.7*,5.8*
CCc1ccc(OCC(=O)NC2CCCCC2)c(Br)c1,6.9*,9,1,4,0,5,6.9*,4.4*
COc1ccc(CCNC(=O)c2cccn2C)cc1,6.3*,9,4,5,-1,4,7.8*,6.5*
Cc1ccccc1SCCNC(=O)c1ccccc1Br,1,6,0,0,-1,6,x,x
Cc1cnc(NC(=O)c2ccc3ncsc3c2)s1,13*,13*,2,5,0,2,15*,6.7*

# Screening data from PubChem.
